Results as given in PubChem BioAssay (NCI).
About 83,000 compounds went through this panel and 20% of them were active in at least one assay; those are over-represented in the sample as a whole.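 96-well plates, one dose, 48 hours. Percent growth reported; active if below 10.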 Unmarked numbers belong to inactive results. Active and inactive are the calls of the source.

Assays:
Experiment in all cases: NCI-60 one-dose screen, 48 h (100 = growth as untreated, 0 = no growth, -100 = all killed)
Settings in all cases: 10 µM
SR leukemia = system: SR leukemia
OVCAR-8 ovarian = system: OVCAR-8 ovarian
OVCAR-5 ovarian = system: OVCAR-5 ovarian
OVCAR-4 ovarian = system: OVCAR-4 ovarian
SK-OV-3 ovarian = system: SK-OV-3 ovarian
IGROV1 ovarian = system: IGROV1 ovarian
OVCAR-3 ovarian = system: OVCAR-3 ovarian
HS 578T breast = system: HS 578T breast
NCI/ADR-RES ovarian = system: NCI/ADR-RES ovarian
RPMI-8226 leukemia = system: RPMI-8226 leukemia

Structure (SMILES) | growth (SR leukemia) | growth (OVCAR-8 ovarian) | growth (OVCAR-5 ovarian) | growth (OVCAR-4 ovarian) | growth (SK-OV-3 ovarian) | growth (IGROV1 ovarian) | growth (OVCAR-3 ovarian) | growth (HS 578T breast) | growth (NCI/ADR-RES ovarian) | growth (RPMI-8226 leukemia)
O=C(CCCNC(=O)c1nc(-c2ccccc2)n(-c2ccccc2)n1)NO | 106% | 96.9% | 118% | 118% | 97% | 101% | 108% | 105% | 109% | –
Clc1nc2ccc(Br)cc2cc1-c1nc2ccccc2[nH]1 | 92.3% | – | 108% | 65.3% | 54.8% | 80.1% | 95.5% | 47.8% | 92.9% | 70.4%
CC(=O)Nc1cc2c(cc1Cl)Cc1cc(Cl)ccc1-2 | 80.1% | – | 83.7% | 83.9% | 96% | 72.4% | 103% | 78.6% | 97% | 111%
CCOC(=O)C1=CSC2=NC3=C(CCC/C3=C\c3cc(OC)c(OC)c(OC)c3)C(c3cc(OC)c(OC)c(OC)c3)N12 (centres undefined) | 31.2% | – | 75.7% | 72.3% | 102% | 89.7% | 57.1% | 46.8% | 3.63% (active) | 22.4%
COc1cccc2ccc(CC(O)(c3ccccc3)c3ccccc3)nc12 | 82.3% | – | 115% | 51.2% | 93.3% | – | 80.3% | 103% | 94.4% | 90.7%
Cc1cc(SCc2ccccc2)nc(N)n1 | 106% | – | – | – | 108% | – | 123% | 111% | 105% | 105%
CC(C)[N+]1(C)C2CC[C@@H]1CC(OC(=O)C(CO)c1ccccc1)C2 (some centres undefined) | 123% | – | 108% | 110% | 116% | 119% | 125% | 104% | 101% | 101%
O=C(N/N=C/c1ccc([N+](=O)[O-])cc1)c1ccccc1Nc1cccc(C(F)(F)F)c1 | 104% | – | 98.6% | 98.2% | 103% | 67.3% | 103% | 7.5% (active) | 91.4% | 90.4%
c1ccc(/C(=N\Nc2ccc3ccccc3n2)c2ccccn2)cc1 | -23.6% (active) | – | 51.1% | 10.1% | 20.5% | 2.49% (active) | 22.1% | 14.7% | 11.4% | 9.21% (active)
O=C(O)COc1c(Cl)cc([N+](=O)[O-])cc1Cl | 82.3% | – | 95.7% | 108% | 92.3% | 93.6% | 113% | 105% | 108% | 101%
Cc1cc(CCNC=O)c(C)c2c1sc1ccccc12 | 89.4% | – | 82.4% | 85% | 104% | 122% | 111% | 54% | 97.8% | 92.4%
O=c1oc2c(cc1-c1ccc(F)cc1)C(O)Oc1ccccc1-2 (centres undefined) | 58.1% | – | 96.2% | 90.6% | 105% | – | 80.4% | 16.6% | 54.5% | 90.8%
C/C=C/CSC(C)(C)C(=O)NC | 109% | – | 113% | 117% | 95.6% | 115% | 108% | 99.5% | 108% | 99.8%
CO[C@H]1CC(O[C@@H]2/C(C)=C/C[C@@H]3C[C@@H](C[C@]4(C=C[C@H](C)[C@@H](C5CCCCC5)O4)O3)OC(=O)[C@@H]3C=C(C)[C@@H](O)[C@H]4OC/C(=C\C=C\[C@@H]2C)[C@]43O)O[C@@H](C)C1O[C@H]1C[C@H](OC)[C@@H](O)[C@H](C)O1 (some centres undefined) | -52.8% (active) | – | -65.3% (active) | -46.8% (active) | -84.1% (active) | -54.7% (active) | -96.9% (active) | -40.4% (active) | -65.1% (active) | -25.1% (active)
COc1ccc(/C=c2\sc3n(c2=O)C(c2cc(OC)c(OC)c(OC)c2)C=C(c2ccc(OC)c(OC)c2)N=3)cc1OC (centres undefined) | 91.5% | 98.8% | – | – | 108% | – | 103% | 90.8% | 97.5% | 63.7%
CCCCCCCCCCCCCCCCCC[n+]1ccc2c(C)c3c(c(C)c2c1)c1cc(O)ccc1n3CC | 12.2% | 7.3% (active) | 42.5% | 18.2% | 22.2% | 6.43% (active) | 4.31% (active) | 9.04% (active) | 72.3% | –
CCOc1ccccc1/C=N\N=C\c1ccccc1O | 80.6% | – | 120% | 112% | 95.7% | 95.8% | 88.9% | 110% | 99.9% | 100%
CCCCC/C=C/C/C=C/CCCCCCCC1=NC(C)(C)CN1C(C)C | 2.99% (active) | – | 62.9% | 27.2% | 68.1% | 8.27% (active) | 17.4% | 26.7% | 37.1% | -35.7% (active)
S=C(NCc1ccccc1)NCc1ccccc1 | 98.4% | – | 108% | 102% | 99.2% | 97.4% | 98.5% | 96.1% | 99.5% | 100%
Oc1cccc(-c2nc3sccn3c2-c2ccncn2)c1 | 60.1% | – | 119% | – | 88.4% | 91.2% | 114% | 81.7% | 94% | 118%
Cc1c(O)c(=O)ccn1C1CCC(CC2CCC(n3ccc(=O)c(O)c3C)CC2)CC1 (centres undefined) | 41.8% | 33.5% | 54.5% | 32.2% | 49.9% | 32.5% | 28.3% | 21.9% | 83% | –
Cc1c(Cl)cccc1NC(=O)CN1CCOCC1 | 86.1% | – | 111% | 93.9% | 97.1% | 110% | 107% | 92.3% | 100% | 101%
Nc1nc(-c2ccc(Cl)cc2)cc(-c2cc3ccccc3oc2=O)n1 | 106% | – | 108% | 100% | – | 55.1% | 100% | 107% | 108% | 98.6%
COc1cc(-c2nn(-c3cccc(NC(=O)CCN4CCN(c5ccccc5)CC4)c3)cc2-c2ccncc2)ccc1Cl | 4.54% (active) | – | 47.5% | 34% | 26.7% | 32.7% | 16.2% | 31.8% | 21% | 20.6%
CN(C)CCOc1cccc(NC2=C(Cl)C(=O)C(Nc3cccc(OCCN(C)C)c3)=C(Cl)C2=O)c1 | -18.2% (active) | – | -53.9% (active) | -100% (active) | 94.9% | -76.6% (active) | -97.3% (active) | 0.785% (active) | 57.2% | -46.9% (active)
CCn1cc(CNc2ccc(C(=O)Nc3ccc4ccccc4c3)cc2)c(C)n1 | 46.2% | 45% | 94.4% | 20.8% | 11.8% | 68% | 55.9% | 105% | 23.3% | –
C1CN(CC2CCC(CN3CCOCC3)O2)CCO1 (centres undefined) | 61.7% | – | 109% | 107% | 90.2% | 108% | 112% | 104% | 101% | 92.3%
Cc1ccc(C(C)C)c(O)c1NC(=O)OC(C)C | 115% | 95.7% | – | – | 106% | – | 104% | 95.8% | 98.3% | 102%
CCN1CCN(CCC(=O)Nc2cccc(-n3cc(-c4ccncc4)c(-c4ccc(Cl)c(OC)c4)n3)c2)CC1 | -12.3% (active) | – | 37.6% | 43.1% | 39.2% | 47.2% | 7.41% (active) | 13.1% | 15.2% | -38.8% (active)
CN1CCc2c(sc3nc4n(-c5ccc(Cl)cc5)cnn4c(=O)c23)C1 | 120% | 100% | 105% | 111% | 91.4% | 95.3% | 101% | 115% | 104% | –
